Results as given in publication PMC4336329 (PLoS ONE, 2015).
In all, about 310,000 compounds went through this assay and about 14,000 (4.5%) showed an effect of 50% or more. The effect is printed as a negative number. This excerpt belongs to a sample that is enriched for strong results.

Biological target: human ether-à-go-go-related gene (hERG) potassium channel (human, UniProt Q12809)
Assay: primary screen, population patch clamp on CHO cells stably expressing hERG; higher = less effect of the substance
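Note: peak tail current of the secondary pulse compared with the same well before compound.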

Sequence of human ether-à-go-go-related gene (hERG) potassium channel (Q12809 whole entry, looked up): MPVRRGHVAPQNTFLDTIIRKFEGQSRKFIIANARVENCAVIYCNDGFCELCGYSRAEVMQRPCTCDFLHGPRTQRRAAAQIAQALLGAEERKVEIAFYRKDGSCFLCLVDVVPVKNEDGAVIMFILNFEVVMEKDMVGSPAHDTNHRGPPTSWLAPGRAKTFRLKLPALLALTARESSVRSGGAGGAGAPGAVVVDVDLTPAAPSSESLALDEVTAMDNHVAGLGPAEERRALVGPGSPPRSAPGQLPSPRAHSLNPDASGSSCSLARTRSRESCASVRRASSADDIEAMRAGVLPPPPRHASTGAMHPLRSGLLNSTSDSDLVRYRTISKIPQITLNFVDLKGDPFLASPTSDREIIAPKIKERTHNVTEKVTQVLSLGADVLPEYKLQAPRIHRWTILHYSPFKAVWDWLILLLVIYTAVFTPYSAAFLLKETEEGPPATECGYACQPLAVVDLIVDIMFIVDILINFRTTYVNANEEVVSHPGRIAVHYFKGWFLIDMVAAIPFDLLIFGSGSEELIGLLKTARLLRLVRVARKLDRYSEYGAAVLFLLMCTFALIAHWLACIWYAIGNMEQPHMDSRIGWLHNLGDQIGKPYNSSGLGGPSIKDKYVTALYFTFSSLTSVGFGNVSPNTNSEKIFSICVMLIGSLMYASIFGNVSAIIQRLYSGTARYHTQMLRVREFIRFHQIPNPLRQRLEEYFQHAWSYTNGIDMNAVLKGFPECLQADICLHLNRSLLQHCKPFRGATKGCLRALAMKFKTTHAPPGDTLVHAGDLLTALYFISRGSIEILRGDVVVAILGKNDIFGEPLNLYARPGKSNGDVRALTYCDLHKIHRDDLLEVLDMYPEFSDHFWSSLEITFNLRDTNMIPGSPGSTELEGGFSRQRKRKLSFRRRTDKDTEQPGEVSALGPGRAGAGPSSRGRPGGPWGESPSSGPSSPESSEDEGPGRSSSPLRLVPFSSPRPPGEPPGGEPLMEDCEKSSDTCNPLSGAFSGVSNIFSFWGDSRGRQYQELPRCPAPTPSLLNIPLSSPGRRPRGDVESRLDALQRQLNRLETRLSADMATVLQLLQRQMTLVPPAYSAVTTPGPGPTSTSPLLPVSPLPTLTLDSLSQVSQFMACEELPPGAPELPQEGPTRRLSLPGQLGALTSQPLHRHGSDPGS

| SMILES | hERG current change (%, negative = inhibition) at 10uM |
| --- | --- |
| COc1ccc(NC(=O)c2cc3ccccc3o/c2=N\NS(=O)(=O)c2ccc(C)cc2)cc1 | -13.6% |
| CN(c1ccc(OCC(=O)N2CCN(c3ccc(F)cc3)CC2)cc1)S(=O)(=O)c1cccs1 | -58.7% |
| COC(=O)C1=C(C(=O)OC)[C@@H]2N(C)c3ccccc3[C@@]23C[C@@H](C(=O)OC)N(C(=O)c2cccs2)C3=N1 | -10.1% |
| COc1ccc(CCNC(=O)c2nnc(CS(=O)(=O)c3ccccc3)o2)cc1OC | -6.44% |
| COc1ccc(C(CNC(=O)Nc2ccccc2)N2CCN(C)CC2)cc1 (centres unmarked) | -12.8% |
| COc1ccc(CCN2C(=O)C3C4CC(C5C(C(=O)NN)=NOC45)C3C2=O)cc1OC (centres unmarked) | 7.3% |
| CC1=NN(C(N)=S)C(=O)C1N=Nc1ccccc1Cl (centres unmarked) | 20.2% |
| Cc1ccc(CN(C(=O)COc2ccc(Br)cc2)C2CCS(=O)(=O)C2)o1 (centres unmarked) | -33.5% |
| COc1ccc2nc(C)cc(N/N=C/c3ccc(F)cc3)c2c1 | 0.337% |
| CCOC(=O)Cn1c(-c2ccc(OC)cc2)c(-c2ccc(OC)cc2)nnc1=O | 9.79% |
| CCOC(=O)N1CCN(CC(=O)Nc2cc(OCC)ccc2OCC)CC1.Cl | -68.1% |
| CC(NC(=O)c1ccc(CS(C)(=O)=O)cc1)c1cccc2ccccc12 (centres unmarked) | 10.1% |
| CN1CCN(c2oc(-c3ccccc3Cl)nc2S(=O)(=O)c2ccccc2)CC1 | -47.9% |
| C=CCc1ccc(OCCCCN2CCC(C)CC2)c(OC)c1 | -69.6% |
| CCN1C(=O)c2ccc(C(=O)O)cc2C1=O | 9.2% |
| CCCN1CCC(=O)N([C@H](CSc2ccc(OC)cc2)Cc2ccccc2)CC1 | -70.5% |
| COc1ccc(C(=O)Nc2c3c(nn2-c2cccc(Cl)c2)CS(=O)C3)cc1 (centres unmarked) | -25.6% |
| Brc1ccc(-n2cccc2/C=N/n2cnnc2)cc1 | -25.1% |
| COC(=O)Cc1cc(=O)oc2cc(O)ccc12 | 5.29% |
| Cc1ccc(S(=O)(=O)N2CCN(c3ccnc4cc(Cl)ccc34)CC2)cc1C | 30.7% |

| SMILES | hERG current change (%, negative = inhibition) at 10uM |
| --- | --- |
| COc1ccc(N2CC(C(=O)Nc3c4c(nn3-c3ccc(OC)cc3)CS(=O)(=O)C4)CC2=O)cc1 (centres unmarked) | 21.4% |
| CCCN1CCC(N2CCN(c3ccc([N+](=O)[O-])cc3)CC2)CC1 | -74.3% |
| OC(CNCc1ccc2c(c1)OCO2)COc1ccccc1 (centres unmarked) | -5.74% |
| O=c1c2ccccc2nc(/C=C/c2ccc(Br)cc2)n1CCO | 2.81% |
| COCc1cc(=O)[nH]c(Nc2nc(C)c3cc(OC)ccc3n2)n1 | 7.05% |
| COc1ccc(C(=O)N/C(=C/c2cccnc2)C(=O)N2CCN(C)CC2)cc1OC | 11.4% |
| COC(=O)c1cccc(NC(=O)c2ccco2)c1 | 4.02% |
| COc1ccc(CC2(CO)CCN(CC3=CC[C@H]4C[C@@H]3C4(C)C)CC2)cc1 | -58.7% |
| C/C(=N\NC(=O)Cn1nc(C)cc1C)c1ccc([N+](=O)[O-])cc1 | -17.6% |
| CNC(=O)c1ccc(N(Cc2ccccc2C)S(C)(=O)=O)cc1 | -6% |
| O=S(=O)(c1ccc(Cl)cc1)N1CCN(CCc2ccccc2)CC1 | -3.7% |
| COc1ccc(OC)c(NC(=O)CN2CCN(C(=O)c3ccco3)CC2)c1 | -23.7% |
| Cn1c(CCN2CCN(c3ccc(F)cc3)CC2)nc2cc(NC(=O)c3ccco3)ccc21 | -63.6% |
| CN(C)S(=O)(=O)c1cccc(C(=O)Nc2ccc(S(=O)(=O)N3CCCC3)cc2)c1 | 25.5% |
| COc1cc2c3nnc(-c4ccc(F)cc4)c-3cn(Cc3ccccc3)c2cc1OC | -37.1% |
| C=C(C)COc1ccc(-c2[nH]ncc2Oc2ccccc2OCC)c(O)c1 | 4.65% |
| Cc1cccc2nc(CSc3nc4[nH]ncc4c(=O)n3-c3cccc(Cl)c3)cc(=O)n12 | -23.3% |
| Cc1coc2c(C)c3oc(=O)c(CCC(=O)NCCCn4ccnc4)c(C)c3cc12 | -44.4% |
| Cc1ccc(S(=O)(=O)N2CCC(c3nnc(SCCN4CCCC4)n3C)CC2)cc1 | 17.7% |
| Cc1cc(Cl)c(OCCCN2CCCCC2)c(Br)c1.O=C(O)C(=O)O | -68.1% |

| SMILES | hERG current change (%, negative = inhibition) at 10uM |
| --- | --- |
| OC(C#CCCN1CCCCC1)(c1ccccc1)C1CCCCC1 (centres unmarked) | -46.3% |
| Cn1cc(C(=O)c2cccc(Cl)c2Cl)cc1C(=O)O | 10.2% |
| NC(=O)CCCn1c(C(=O)c2ccc(Cl)cc2)c2ccc(C(F)(F)F)cc2[n+]1[O-] | -77.9% |
| Cc1cccc(OCCCCNCc2ccccc2)c1.O=C(O)C(=O)O | -38.1% |
| CCN(CC)S(=O)(=O)c1cc(NC(=O)Cc2n[nH]c(=O)c3ccccc23)ccc1C | -21.2% |
| O=C(CN1C(=O)CSCC1=O)Nc1ccc2c(c1)OCO2 | 16.2% |
| Cc1ccc(S(=O)(=O)NCCC(=O)N2CCN(S(=O)(=O)c3ccccc3)CC2)cc1C | -16.6% |
| O=C(CN1CCN(C(=O)c2cccc(S(=O)(=O)N3CCCC3)c2)CC1)Nc1ccccc1Cl | -66.8% |
| COc1ccc(-c2cc(=O)oc3c(C)c(OCC(=O)Nc4cccnc4)ccc23)cc1 | -11.6% |
| Cc1n[nH]c(=O)nc1N1CCc2ccccc2C1 | 4.47% |
| COCCn1c(-c2ccccc2)nc(=S)c2c1CC(C)(C)OC2 | -11.5% |
| Cc1ccc2c(CC(=O)OC3CCOC3=O)coc2c1 (centres unmarked) | 3.85% |
| Cn1c(=O)cc(OCC(=O)NCCCN2CCN(Cc3ccccc3)CC2)c2ccccc21 | -17.8% |
| CCc1cc(C(=O)c2ccc(OC)cc2)c(NC(=O)CN2CCN(C)CC2)s1 | -71.3% |
| CCCCSc1nnc([C@@H]2CCCN2C(=O)OC(C)(C)C)o1 | -12.2% |
| CCn1c(=N)n(CCO)c2ccccc21.Cl | 5.84% |
| O=C(N/N=C/c1c[nH]c2ccccc12)C1CC1c1ccccc1 (centres unmarked) | -4.47% |
| Cn1c(=O)c2c(ncn2CC(=O)OCC(=O)NC2CCCc3ccccc32)n(C)c1=O (centres unmarked) | 2.36% |
| O=C(Nc1cccc(Cl)c1Cl)c1snnc1-c1ccccc1 | 7.74% |
